ALOX15B inhib – blocks human 15-lipoxygenase 2 activity; purified 15hLO-2, xylenol orange hydroperoxide absorbance; O15296; 110,000 compounds, 0.56% hits; Potency, µM (highest dose often 57.1 µM), without a hit: at the highest dose activity change, negative = inhibition, actives largely listed as inhibitors; AID 881; also: potency is read from the fitted curve at half-maximal effect; nearly all actives have a fitted effect of over 60% in size
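Purified human 15hLO-2 (50 nM final) preincubated with compounds 15 min at room temperature in 25 mM Hepes pH 7.5, 0.01% Triton X-100, then 45 uM arachidonic acid added for 90 min; hydroperoxide detected via ferrous/xylenol orange, 573/405 nm absorbance ratio.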
IMPase cell inh – membrane-permeable compound that blocks inositol monophosphatase | CHO-M1 cells, IP1 accumulation, HTRF TR-FRET ratio | inhibition (IP1 accumulation), % at 46.1 µM | 120,000 tested, under 10 active | AID 901; active = well fitted curve in the direction sought with a large enough effect in the signal ratio, not every such curve was filed as active; inconclusive = small, poorly fitted or top-dose-only effect, or a change in a side signal; inactive = no such curve, though single readings can be large or run the other way; the % refers to the signal ratio;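 also: cells stimulated with carbachol in lithium chloride buffer; plate controls were DMSO basal wells for no effect and reference inhibitor wells for full effect; higher means more IMPase inhibition seen as more IP1 and lower FRET ratio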
Target sequence (P97697 whole entry, looked up): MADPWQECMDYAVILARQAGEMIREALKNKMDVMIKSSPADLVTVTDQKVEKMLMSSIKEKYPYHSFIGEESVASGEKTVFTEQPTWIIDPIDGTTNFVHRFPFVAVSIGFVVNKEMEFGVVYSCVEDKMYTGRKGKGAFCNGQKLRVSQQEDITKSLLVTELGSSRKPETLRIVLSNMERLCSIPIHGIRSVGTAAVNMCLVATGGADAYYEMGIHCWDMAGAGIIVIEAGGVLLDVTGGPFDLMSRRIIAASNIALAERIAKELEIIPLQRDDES
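Carbachol-driven Gq signalling in CHO-M1 cells (2000/well) generates IP1. Compounds that block IMPase raise IP1 and so reduce the FRET signal from Eu-anti-IP1 and d2-IP1 after a 10 min room-temperature lysis.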
IMPase Li cell – cell-permeable IMPase inhibitors with lithium potentiation. CHO-M1 cells, IP1 TR-FRET (IP-One), carbachol + lithium. Potency, µM (highest dose often 59.4 µM), for inactives: top-dose activity, negative = IMPase inhibition, actives largely listed as inhibitors. 210,000 compounds, 0.35% hits. AID 1457;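 also: IP1 builds up when IMPase is blocked and the TR-FRET signal falls; potency is read from the fitted curve at half-maximal effect; plate controls were basal vehicle for no effect and high inhibitor control for full effect; nearly all actives have a fitted effect of over 50% in size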
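CHO-M1, 2000 cells/well, 16–30 h culture; cpd + low Li+, 30 min 37C; lysis with d2-IP1/Eu-anti-IP1 Ab, 10 min RT; TR-FRET 665/620 ratio and 620 channel; AC50 via Hill.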
ALOX12 inhib – 12-hLO (ALOX12) enzyme inhibition | Potency, µM (titrated, usually from 57.1 µM), for inactives: top-dose activity change, negative = inhibition, most hits filed as inhibitors | 150,000 compounds, 0.12% hits | P18054 | purified 12-hLO, xylenol orange hydroperoxide absorbance; also: potency is read from the fitted curve at half-maximal effect; nearly all actives have a fitted effect of over 55% in size
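Xylenol orange chromogenic assay: hydroperoxide from 12hLO oxidises Fe(II), giving red-shifted Fe(III)-XO absorbance. Conditions: 150 nM enzyme, 40 uM arachidonic acid, 25 mM Hepes pH 7.0, 0.01% Triton X-100, 30 min, room temperature.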
* hit, by the source's call; ? = inconclusive; nt = not tested or not shown; ! = not confirmed by another sample; [ ] = remark or other dose. Rows were chosen to be rich in hits. Some 0.57% of all compounds tested hit in one or more screens of this group. Unless noted, calls follow the shape of the dose curve; as a rule, active = well fitted curve in the direction sought with a large enough effect; inconclusive = small, poorly fitted or top-dose-only effect, or another doubt; inactive = no such curve, though single readings can be large; an effect the other way counts as inactive or inconclusive. Unless noted, % is scaled to controls: 0 for no effect and ±100 for the full control effect.

SMILES | ALOX15B inhib | IMPase cell inh | IMPase Li cell | ALOX12 inhib
COc1cc([N+](=O)[O-])cc2sc(NC(=O)C3CC3)nc12 | nt | nt | 22.4µM* | nt
COc1ccc(-c2nc3cnc(Oc4ccccc4)nc3n(CCC#N)c2=O)cc1 | 5.6% | nt | 10µM* | nt
O=c1c2c(-c3cccs3)csc2ncn1-c1ccccc1 | nt | -3.9 | 2.4% | -5.0%
COC(=O)Cc1c(C)c2ccc(OCC(C)=O)c(C)c2oc1=O | 5.0% | 8.1 | 9.6%[38.3 µM] | -2.7%
CCOC(=O)c1cnc2ccccc2c1Nc1cccc(C(=O)O)c1 | nt | nt | 7.94µM* | nt
COC(=O)c1sc(NC(=O)c2c(F)cccc2F)c(C#N)c1C | nt | nt | -2.1% | nt
COc1ccc(-c2nc3cnc(N4CCOCC4)nc3n(Cc3cccs3)c2=O)cc1 | -0.3% | nt | 2µM* | nt
COc1ccc(-n2c(=O)c(-c3ccc(Cl)cc3)nc3cnc(N(C)C)nc32)cc1 | 2.7% | nt | 2.82µM* | nt
CN(C)c1ccc(N/C=C/C(=O)c2ccco2)cc1 | 25.1µM* | 32.0 | 67.8%[38.3 µM] | -14.9%
CCCCCCCCCCC1=C(C)C(=O)C(OC)=C(OC)C1=O | nt | nt | -3.3% | nt
CCCc1nc(SCC(=O)NNC(=O)c2ccc(OC)cc2)c2ccccc2n1 | nt | nt | 10µM* | nt
Cc1cc(OCC(C)C)ccc1/C(O)=C1/C(=O)C(=O)N(Cc2cccnc2)C1c1ccncc1 (configuration not stated) | nt | ? | 4.47µM* | 5.2%
S=c1[nH]nc(-c2cccc(Br)c2)o1 | 3.2% | ? | 10µM* | 4.2%
COCCCN1C(=O)C(O)=C(C(=O)c2ccco2)C1c1ccccc1 (configuration not stated) | 12.9% | ? | 7.94µM* | 3.5%
COc1ccc(-n2c(-c3ccccc3)nc(=S)c3c2CCCC3)cc1 | -16.5% | 3.2 | -14.3%[38.3 µM] | -15.6%
CCC1(C)Cc2nc3[nH]c(=S)n(-c4ccc(C)cc4)c(=O)c3cc2CO1 (configuration not stated) | nt | 8.1 | 8.91µM* | 4.4%
CN(C)c1ccc(N=Cc2ccco2)cc1 | 31.6µM* | 70.6 | 173.7%[38.3 µM] | ?
Cc1nc(N[C@@H](Cc2c[nH]c3ccccc23)C(=O)O)c2oc3ccccc3c2n1 | 6.4% | -13.4 | 11.2µM* | -5.1%
COCCN=c1scc(-c2ccco2)n1/N=C/c1ccc(O)c(O)c1O | nt | nt | 19.7% | nt
N#C/C(=C/c1ccc(N2CCOCC2)o1)c1nc2ccccc2[nH]1 | nt | ? | 28.6% | -5.2%
CN(C)C1C(=O)C(C(N)=O)=C(O)[C@@]2(O)C(=O)C3=C(O)c4c(O)ccc(Cl)c4C(O)[C@H]3C[C@@H]12 (some centres not stated) | -3.2% | nt | -28.6% | -1.4%
OCCN(CCO)c1nc(N2CCCCC2)c2nc(N(CCO)CCO)nc(N3CCCCC3)c2n1 | 20µM*! | -16.7 | ? | -2.2%
Cc1nc(SCCC(=O)O)c2ccccc2n1 | 4.6% | ? | 12.6µM* | -1.7%
COc1ccccc1-c1cc(-c2ccccc2)nc(SC(C(N)=O)c2ccccc2)c1C#N (configuration not stated) | 15.8µM* | ? | 7.94µM* | -5.0%
CC(OC(=O)c1cc2sccc2n1C)C(=O)NCc1cccs1 (configuration not stated) | -1.3% | 3.1 | -0.5%[38.3 µM] | -5.9%
SMILES | ALOX15B inhib | IMPase cell inh | IMPase Li cell | ALOX12 inhib
CC(C)(O)[C@@H]1CCC[N+]2(C)CCCC[C@H]12 (some centres not stated) | nt | nt | 16.2% | nt
CCc1cccc(C)c1NC(=O)CSc1nc2ccc(N3C(=O)c4ccccc4C3=O)cc2s1 | ? | -7.8 | 15.8µM* | -4.5%
Cc1cccc2cc(C#N)c(SCC(=O)NCc3cccs3)nc12 | nt | nt | 7.94µM* | -2.3%
CS(=O)(=O)c1sc2nc(-c3cccs3)cc(-c3ccccc3)c2c1N | ? | ? | ? | -25.8%
COc1cc(NC(=O)Cn2c(C)cc3ccccc3c2=O)cc(OC)c1OC | -7.7% | ? | 25.1µM* | -0.1%
O=C(COC(=O)c1cc(-c2ccc(Cl)s2)nc2ccccc12)NCc1ccco1 | -28.8% | ? | ? | -13.5%
COC(=O)CCNc1n[nH]c(=O)[nH]c1=O | nt | nt | -0.7% | nt
O=[N+]([O-])c1cc(C(F)(F)F)ccc1NCCNC(=S)Nc1ccc(Cl)cc1 | 31.6µM* | 5.5 | 23.4%[38.3 µM] | ?
COc1cccc(NC(=O)CSc2ncnc3c2oc2ccccc23)c1 | -4.6% | ? | 11.2µM* | -1.7%
COC(=O)[C@@H]1C[C@H]1[C@@H](NC(=O)c1ccc(Br)cc1)c1ccccc1 | -1.5% | nt | 2.1% | -3.4%
Cc1cc2cc3c(cc2nc1SCC(=O)Nc1nc(C)c(C)s1)OCO3 | -5.0%[11.4 µM] | ? | 8.91µM* | 2.0%
C/C=C/C1=Cc2ccccc2C(C(C(=O)OC)C(=O)OC)N1C(=O)OC (configuration not stated) | nt | nt | 2.1% | nt
CCCc1nc(SCC(=O)NNC(=O)C2CCCCC2)c2ccccc2n1 | -26.3% | -6.9 | ? | 5.5%
O=C(c1cc(-c2ccncc2)nc2ccc(Br)cc12)N1CCN(c2ccccn2)CC1 | 25.2% | 1.7 | -6.5%[38.3 µM] | -7.8%
CN(C)CC(C)(C)CN1c2ccccc2Sc2ccccc21 | 3.0%[11.4 µM] | nt | 30.2% | 9.2%[11.4 µM]
N#CCCSc1ncnc2c1oc1ccccc12 | 0.2% | ? | 11.2µM* | 1.6%
Cc1cccc(Oc2coc3cc(OCC(=O)NC4CCCCC4)ccc3c2=O)c1 | nt | 3.0 | nt | nt
CCCn1c(-c2ccc(F)cc2)nc2c(NCCN3CCCCC3)nc(C)nc21 | 43.3% | nt | -2.3% | -1.8%
COCCN(CCOC)C(=O)c1ccc(Cc2nc3ccccc3[nH]2)cc1 | nt | nt | nt | -5.9%
COc1ccccc1-c1n[nH]c(=S)n1N | nt | nt | -17.0% | nt
O=c1c(O)c(-c2ccc(O)c(O)c2)oc2ccccc12 | 12.6µM* | 1.6 | 16.3% | ?
O=C(OCn1ncc(Br)c(Br)c1=O)c1c(F)cccc1F | -0.6% | -25.4 | 8.91µM* | -3.8%
O=c1c2c(-c3cccs3)csc2[nH]c(=S)n1-c1ccccc1 | ? | ? | 10µM* | -7.7%
COc1ccc(NC(=O)CCSc2ccc3ccccc3n2)cc1 | nt | nt | -14.5% | -6.1%
COc1ccccc1-c1n[nH]c(=S)n1-c1ccccc1 | -20.5% | ? | 2µM* | 3.2%
SMILES | ALOX15B inhib | IMPase cell inh | IMPase Li cell | ALOX12 inhib
COc1cc2c3cc1Oc1c(OC)c(OC)cc4c1[C@@H](Cc1ccc(O)c(c1)Oc1ccc(cc1)C[C@@H]3N(C)CC2)CN(C)C4 | 3.3%[11.4 µM] | nt | 4.2% | -6.8%[11.4 µM]
COC(=O)[C@@H](NC(=O)N1CCc2nc(-c3ccccc3)c3c(c2C1)CO[C@@H](C)C3)C(C)C | nt | nt | -6.1% | 1.1%[11.4 µM]
COc1ccc2ccccc2c1-c1c(OC)ccc2ccccc12 | nt | nt | 6.3% | nt
Cc1n[nH]c(=S)c2nn(-c3ccccc3)c(C)c12 | -4.0% | ? | 14.1µM* | 3.7%
CCOC(=O)CCSc1cc(C)c2ccccc2n1 | nt | nt | -6.2% | nt
Cc1cccc2cc(C#N)c(SCC#N)nc12 | nt | nt | 14.1µM* | nt
S=c1[nH]nc(-c2ccccc2)o1 | 9.2% | ? | 11.2µM* | 1.2%

Bioassay records as filed in PubChem BioAssay.
